From PubChem BioAssay come the findings set out here.

Activity calls are given as the source filed them.

Assay [1] can be described thus: binders of probe aFSTL3 on microarray, primary screen, stem cell growth factor project, biochemical, small-molecule microarray, fluorescence 635/667 (AID 1064).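 Also: measures binding of the biotinylated anti-FSTL3 antibody to printed compounds.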 As to conditions: higher = more signal.
Assay [2] can be described thus: binders from COS7 lysate, DM2A8 probe, primary screen, torsin A project, cell lysate, small-molecule microarray, fluorescence 635/667 (AID 1065). The conditions noted are these: higher = more signal, COS7 lysate expressing mutant human TOR1A.
Assay [3] in a line: binders of probe aFGF2 on microarray, primary screen, stem cell growth factor project, biochemical, small-molecule microarray, fluorescence 635/667 (AID 1067).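 Also: measures binding of biotinylated aFGF2 protein to printed compounds on slides; z-score merges feature fluorescence and signal-to-noise across triplicate slides.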 The conditions noted are these: higher = more signal.
A short description of assay [4]: binders of probe aFGF10 on microarray, primary screen, stem cell growth factor project, biochemical, small-molecule microarray, fluorescence 635/667 (AID 1071).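 Also: score merges 667 nm spot intensity and signal to noise from triplicate slides.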 As to conditions: higher = more signal.
Assay [5] has as its target Neurogenic locus notch homolog protein 2 (Homo sapiens) (UniProt Q04721). Put plainly: Notch2 binders on small-molecule microarrays, primary screen, biochemical, small-molecule microarray, 635 nm fluorescence, stem cell growth factors (AID 1073). As to conditions: Notch2 binding, higher = more signal.
The target in assay [6] is Pro-neuregulin-1, membrane-bound isoform (Homo sapiens) (UniProt Q02297). Put plainly: NRG1 binders on small-molecule microarrays, primary screen, psychiatric disease protein project, biochemical, small-molecule microarray, fluorescence 635/667 (AID 1075).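 Also: score combines 667 nm spot fluorescence with signal to noise.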 The conditions noted are these: NRG1 binding, 635 nm fluorescence, higher = more signal.
For assay [7], the system named is Neuregulin-1 EGF-like domain. Put plainly: binders of neuregulin-1 EGF-like domain, primary screen, biochemical, small-molecule microarray, 635 nm fluorescence (AID 1081).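 Also: binding of the protein to compounds printed on small-molecule microarray slides.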 As to conditions: small-molecule microarray binding, higher = more signal.
The nature of assay [8]: FRG1 promoter luciferase signal modulators, primary screen, FRG1 inhibition for FSHD, cell-based, C2C12 myotubes, firefly/Renilla luciferase, luminescence (AID 1084). As to conditions: higher = more signal, called active from +8 up or from −8 down.
Assay [9] is described as follows: binders of probe aFST on microarray, primary screen, stem cell growth factor project, biochemical, small-molecule microarray, fluorescence 635/667 (AID 1086).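 Also: score merges 667 nm fluorescence with signal-to-noise of each printed compound spot.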 As to conditions: higher = more signal.
A short description of assay [10]: binders of probe aHhip on microarray, primary screen, stem cell growth factor project, biochemical, small-molecule microarray, fluorescence 635/667 (AID 1087).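 Also: score merges spot fluorescence at 667nm with spot signal to noise ratio.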 The conditions noted are these: higher = more signal.
For assay [11], the system named is PRMT1 (protein arginine N-methyltransferase 1). The assay is described as follows: PRMT1 binders on small-molecule microarrays, primary screen, biochemical, small-molecule microarray, 635 nm fluorescence (AID 1088).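 Also: binding of Prmt1 protein to compounds spotted on small-molecule microarray slides.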 As to conditions: small-molecule microarray binding, higher = more signal.
Assay [12] can be described thus: yeast growth modulation, basal conditions, primary screen, YJM789 clinical isolate, OD600, 24 h (AID 1089).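 Also: growth of clinical yeast isolate S. cerevisiae YJM 789 seeded 1000 cells per well; test concentration not given here.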 The conditions noted are these: S. cerevisiae YJM789 growth, higher = more signal, called active from +8 up or from −8 down.
A short description of assay [13]: fission yeast growth modulation, primary screen, strain 972, OD600, 24 h, no modulator (AID 1090).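 Also: basal condition with compound alone and no growth modifier present; test concentration not given here.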 As to conditions: S. pombe 972 growth, higher = more signal, called active from +8 up or from −8 down.
Assay [14] in a line: S. cerevisiae growth modulation with rapamycin, primary screen, strain BY4716, OD600, 96 h (AID 1091). Also: test concentration not given here. As to conditions: higher = more signal, called active from +8 up or from −8 down.
Assay [15] concerns the target Torsin-1A-interacting protein 2 (Homo sapiens) (UniProt Q8NFQ8). The assay is described as follows: LULL1 binders on small-molecule microarray, primary screen, cell lysate, human LULL1 lysate, 635/667 nm fluorescence (AID 1092).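 Also: probe is lysate of COS7 cells overexpressing human LULL1; score merges per-feature 667 nm fluorescence with signal-to-noise.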 The conditions noted are these: hLULL1 lysate binding, 635 nm fluorescence, higher = more signal.
The nature of assay [16]: E. coli growth modulation, two-sided OD650, primary screen, E. coli filamentation project, strain DRC41, 24 h (AID 1093).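 Also: MC1000 strain lacking acrAB efflux and sulA so SOS filamentation is blocked; test concentration not given here.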 As to conditions: OD650, 24 h, higher = more signal, called active from +8 up or from −8 down.
A short description of assay [17]: small-molecule microarray binders of probe aLefty2, primary screen, biochemical, biotinylated probe, 635/667 nm fluorescence (AID 1094).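 Also: score merges spot fluorescence near 667 nm with spot signal-to-noise ratio.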 As to conditions: higher = more signal.
In assay [18] the test system is Noggin (protein binding on small-molecule microarray). The assay is described as follows: Noggin binders on small-molecule microarray, primary screen, biochemical, 635/667 nm fluorescence (AID 1095).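 Also: score merges 667 nm feature fluorescence with signal to noise over triplicate slides.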 The conditions noted are these: 635 nm fluorescence, higher = more signal.
The target in assay [19] is Neurogenic locus notch homolog protein 3 (Homo sapiens) (UniProt Q9UM47). The assay is described as follows: NOTCH3 binders on small-molecule microarray, primary screen, biochemical, 635/667 nm fluorescence (AID 1096). As to conditions: NOTCH3 binding, 635 nm fluorescence, higher = more signal.
The nature of assay [20]: small-molecule microarray binders of probe aEGFR, primary screen, biochemical, biotinylated probe, 635/667 nm fluorescence (AID 1097).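 Also: probe is a biotinylated anti-EGFR antibody binding compounds printed on slides; score combines fluorescence near 667 nm and signal to noise of each spot.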 As to conditions: higher = more signal.

Sequence of Neurogenic locus notch homolog protein 3 (Homo sapiens) (Q9UM47 whole entry, looked up): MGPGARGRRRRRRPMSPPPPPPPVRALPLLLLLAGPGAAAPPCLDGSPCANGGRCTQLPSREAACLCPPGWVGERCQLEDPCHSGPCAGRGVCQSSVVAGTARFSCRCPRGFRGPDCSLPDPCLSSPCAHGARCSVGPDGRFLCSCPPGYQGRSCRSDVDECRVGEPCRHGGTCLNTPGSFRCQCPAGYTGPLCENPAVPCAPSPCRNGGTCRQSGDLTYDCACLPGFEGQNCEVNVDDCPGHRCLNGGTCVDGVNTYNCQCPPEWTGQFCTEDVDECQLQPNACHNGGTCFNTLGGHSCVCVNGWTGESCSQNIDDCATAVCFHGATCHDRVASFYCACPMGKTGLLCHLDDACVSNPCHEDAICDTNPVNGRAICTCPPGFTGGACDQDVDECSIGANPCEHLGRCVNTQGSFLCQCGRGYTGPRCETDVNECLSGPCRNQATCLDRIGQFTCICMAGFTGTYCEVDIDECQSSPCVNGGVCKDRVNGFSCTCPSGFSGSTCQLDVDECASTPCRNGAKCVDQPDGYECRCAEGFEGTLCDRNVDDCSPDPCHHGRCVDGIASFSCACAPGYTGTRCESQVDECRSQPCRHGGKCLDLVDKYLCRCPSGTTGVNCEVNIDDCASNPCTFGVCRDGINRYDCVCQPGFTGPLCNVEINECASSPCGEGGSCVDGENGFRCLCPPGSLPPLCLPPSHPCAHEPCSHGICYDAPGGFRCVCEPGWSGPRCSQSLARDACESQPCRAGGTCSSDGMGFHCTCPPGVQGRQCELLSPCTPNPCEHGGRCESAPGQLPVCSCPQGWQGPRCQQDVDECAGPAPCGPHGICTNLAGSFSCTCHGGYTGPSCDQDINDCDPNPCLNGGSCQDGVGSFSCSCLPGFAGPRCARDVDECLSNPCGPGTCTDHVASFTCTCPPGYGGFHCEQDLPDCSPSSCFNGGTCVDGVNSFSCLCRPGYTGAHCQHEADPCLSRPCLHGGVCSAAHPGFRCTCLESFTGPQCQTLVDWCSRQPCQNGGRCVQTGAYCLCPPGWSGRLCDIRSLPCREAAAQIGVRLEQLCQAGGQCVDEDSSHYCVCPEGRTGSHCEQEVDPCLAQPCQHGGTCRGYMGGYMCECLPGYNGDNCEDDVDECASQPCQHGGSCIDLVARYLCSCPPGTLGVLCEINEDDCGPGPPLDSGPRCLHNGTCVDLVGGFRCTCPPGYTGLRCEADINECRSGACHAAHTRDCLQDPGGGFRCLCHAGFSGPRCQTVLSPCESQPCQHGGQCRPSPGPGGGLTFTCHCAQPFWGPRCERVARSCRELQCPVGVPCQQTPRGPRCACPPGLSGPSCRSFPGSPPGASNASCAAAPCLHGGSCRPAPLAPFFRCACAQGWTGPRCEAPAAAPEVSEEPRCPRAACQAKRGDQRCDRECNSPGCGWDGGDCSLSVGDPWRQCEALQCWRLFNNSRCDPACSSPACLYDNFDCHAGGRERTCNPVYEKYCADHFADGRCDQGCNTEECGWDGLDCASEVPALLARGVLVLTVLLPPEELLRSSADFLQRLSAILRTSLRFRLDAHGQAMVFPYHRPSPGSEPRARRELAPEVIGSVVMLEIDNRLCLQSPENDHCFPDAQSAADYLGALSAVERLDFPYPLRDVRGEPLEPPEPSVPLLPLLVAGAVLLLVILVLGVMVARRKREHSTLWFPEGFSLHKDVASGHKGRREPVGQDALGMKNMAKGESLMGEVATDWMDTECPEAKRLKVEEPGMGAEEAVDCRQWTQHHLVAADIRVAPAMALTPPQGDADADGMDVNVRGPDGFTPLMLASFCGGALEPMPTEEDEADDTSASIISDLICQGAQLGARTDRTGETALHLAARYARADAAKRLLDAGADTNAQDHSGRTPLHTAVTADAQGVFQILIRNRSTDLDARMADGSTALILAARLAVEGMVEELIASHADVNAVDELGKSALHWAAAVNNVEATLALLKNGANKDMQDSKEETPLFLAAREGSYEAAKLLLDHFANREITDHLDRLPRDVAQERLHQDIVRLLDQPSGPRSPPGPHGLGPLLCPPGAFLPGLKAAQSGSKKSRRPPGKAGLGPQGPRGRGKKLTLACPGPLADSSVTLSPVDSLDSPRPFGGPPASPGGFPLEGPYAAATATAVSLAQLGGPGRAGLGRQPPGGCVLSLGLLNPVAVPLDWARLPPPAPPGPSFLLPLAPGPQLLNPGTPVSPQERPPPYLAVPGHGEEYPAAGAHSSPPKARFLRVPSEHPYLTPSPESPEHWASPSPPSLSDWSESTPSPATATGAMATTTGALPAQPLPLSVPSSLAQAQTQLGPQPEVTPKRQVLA
Sequence of Torsin-1A-interacting protein 2 (Homo sapiens) (Q8NFQ8 whole entry, looked up): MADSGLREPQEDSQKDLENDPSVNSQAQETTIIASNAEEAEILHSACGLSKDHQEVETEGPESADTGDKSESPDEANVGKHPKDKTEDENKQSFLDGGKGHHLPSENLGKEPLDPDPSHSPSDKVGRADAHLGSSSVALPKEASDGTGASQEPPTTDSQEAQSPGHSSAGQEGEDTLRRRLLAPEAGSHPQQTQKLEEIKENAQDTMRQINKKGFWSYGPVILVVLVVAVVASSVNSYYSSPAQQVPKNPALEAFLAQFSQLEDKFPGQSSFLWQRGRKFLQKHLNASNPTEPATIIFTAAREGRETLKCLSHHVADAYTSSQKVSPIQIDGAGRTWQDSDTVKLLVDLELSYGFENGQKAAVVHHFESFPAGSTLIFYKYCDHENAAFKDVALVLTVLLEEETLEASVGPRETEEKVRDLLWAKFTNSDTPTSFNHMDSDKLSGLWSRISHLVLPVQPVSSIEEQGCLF
Sequence of Pro-neuregulin-1, membrane-bound isoform (Homo sapiens) (Q02297 whole entry, looked up, the tested form may be a part, canonical isoform): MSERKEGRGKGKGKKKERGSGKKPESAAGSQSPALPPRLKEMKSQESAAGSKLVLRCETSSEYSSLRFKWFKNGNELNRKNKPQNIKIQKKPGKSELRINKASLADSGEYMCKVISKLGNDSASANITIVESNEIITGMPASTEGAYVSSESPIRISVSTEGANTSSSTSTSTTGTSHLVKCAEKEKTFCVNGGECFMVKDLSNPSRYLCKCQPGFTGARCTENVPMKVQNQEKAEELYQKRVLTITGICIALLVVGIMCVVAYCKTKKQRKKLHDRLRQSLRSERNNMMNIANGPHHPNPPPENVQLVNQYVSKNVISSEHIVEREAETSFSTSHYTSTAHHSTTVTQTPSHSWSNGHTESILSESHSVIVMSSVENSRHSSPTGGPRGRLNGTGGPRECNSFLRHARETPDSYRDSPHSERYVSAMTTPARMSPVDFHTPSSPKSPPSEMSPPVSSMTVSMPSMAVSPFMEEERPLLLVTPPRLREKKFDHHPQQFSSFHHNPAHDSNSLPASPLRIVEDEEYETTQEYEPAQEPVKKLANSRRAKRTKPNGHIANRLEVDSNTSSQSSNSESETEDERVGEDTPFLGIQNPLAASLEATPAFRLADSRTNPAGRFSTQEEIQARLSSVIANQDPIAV

As to `C[C@H]1CC[C@H]2C(=O)OC(COc3ccc(C(C)(C)C)cc3)CN2[C@@H]1c1ccc(Br)cc1` (stereo not given in full), the composite z-score in [1] was -0.373; in assay [2], -0.52; in [3], -0.169; in assay [4], 0.62; in assay [5], -0.123; in assay [6], 0.449. For the same compound, the composite z-score in [7] was 1.05; in assay [9] it was -0.0895; in [10], -0.0618; in [11] it was 1.02; in assay [15], 1.25; in assay [17], -0.139. For the same compound, the results for the composite z-score in assay [18], in [19] and in assay [20] were 0.756, 0.165 and -0.175, respectively. In addition, the z-score in [8] is 0.458 (inactive); in assay [12], -0.498 (inactive); in assay [13] it was -17.9 (active); in [14], -1.73 (inactive); in assay [16], 1.24 (inactive).

As for `O=C1[C@H]2[C@H]3[C@H](O)[C@H](O)CC(=NO[C@@H]4O[C@H](CO)[C@@H](O)[C@H](O)[C@H]4O)[C@@H]3CC[C@H]2C(=O)N1C1CCCCC1`, the composite z-score is -0.599 in assay [1]; -0.0085 in assay [2]; -0.0924 in assay [3]; 0.233 in assay [4]; 0.598 in assay [5]; 0.132 in [6]. For the same compound, the composite z-score was 0.0698 in assay [7]; 0.296 in [9]; -0.0645 in assay [10]; 0.112 in assay [11]; 0.301 in [15]; -0.174 in assay [17]. In addition, the composite z-score in [18] was 0.662; in [19], 0.749; in assay [20], -0.111. Moreover, the z-score in assay [8] was -0.637 (inactive); in assay [12], 0.0081 (inactive); in assay [13], -0.159 (inactive); in [14], -0.291 (inactive); in [16] it was -0.166 (inactive).

For the compound `O=C1C2=CC[C@H]3C(=O)N(Cc4ccccc4)C(=O)[C@H]3[C@H]2[C@H](O)[C@@H]2O[C@H]12`, the composite z-score is -0.291 in assay [1]; -0.339 in assay [2]; -0.132 in [3]; 0.011 in assay [4]; 0.0297 in assay [5]; -0.0087 in assay [6]. Moreover, the composite z-score is 0.281 in assay [7]; -0.351 in assay [9]; 0.176 in assay [10]; 0.0864 in assay [11]; -1.23 in assay [15]; -0.185 in assay [17]. In addition, the composite z-score in assay [18] was -0.0873; in assay [19], -0.95; in [20], -0.125. Moreover, the z-score in assay [8] was 6.64 (inactive); in assay [12] it was -0.733 (inactive); in assay [13], -2.12 (inactive); in [14], -0.213 (inactive); in assay [16] it was -0.559 (inactive).

For `O=C1[C@H]2[C@H]3[C@H](O)[C@H](O)CC(=NO[C@@H]4O[C@H](CO)[C@@H](O)[C@H](O)[C@H]4O)[C@H]3CC[C@H]2C(=O)N1c1ccc(F)cc1F`, the composite z-score was 0.552 in [1]; 0.75 in assay [2]; 0.0159 in [3]; 0.265 in assay [4]; 0.51 in [5]; -0.557 in assay [6]. Besides, the composite z-score in [7] is -0.977; in assay [9], 0.437; in [10], -0.0296; in assay [11] it was 1.08; in assay [15], 0.0348; in [17], -0.128. For the same compound, the composite z-score in [18] was 0.161; in assay [19], 0.365; in assay [20] it was -0.0084. For the same compound, the z-score in [8] was 0.404 (inactive); in [12] it was -0.484 (inactive); in [13], -0.352 (inactive); in assay [14], -1.99 (inactive); in assay [16] it was 0.356 (inactive).

Turning to `OC[C@H]1O[C@H](C#Cc2ccccc2)C=C[C@@H]1O`, the composite z-score in assay [1] was -0.406; in assay [2], -0.437; in [3], -0.0732; in [4], 0.325; in assay [5], 0.322; in assay [6], 0.0659. For the same compound, the composite z-score is 0.0463 in assay [7]; 0.101 in [9]; 0.107 in assay [10]; 0.232 in assay [11]; 0.233 in [15]; -0.113 in assay [17]. The figures for the composite z-score in [18], in [19] and in assay [20] were 0.498, 0.609 and -0.124, respectively. Moreover, the z-score is -0.999 (inactive) in [8]; 0.643 (inactive) in assay [12]; -1.33 (inactive) in assay [13]; -0.98 (inactive) in assay [14]; 0.897 (inactive) in assay [16].
